Source: PubChem BioAssay AID743198 (NMMLSC, 2013)
Calls of active or inactive are those of the source.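 How the source made its calls: active means at least 15% MAC1-positive differentiation at the top dose and half-maximal dose below 10 µM; inactive means the rest.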

Experiment: myeloid differentiation effect on human CD34+ progenitors – cell-based, MAC1 flow cytometry, set 1, SAR follow-up (AID 743198)
Conditions: human CD34+ cells, 4 days; at 10 µM (top of the series)

Structure (SMILES) | MAC1+ differentiation, normalised [%] | outcome
O=C(CCNC(=O)c1ccc(Cl)cc1)NC1CCCc2ccccc21 (stereo not given) | 86.2 | –
O=C(CCNC(=O)c1ccc(Cl)cc1)N[C@@H]1CCCc2ccccc21 | 95.7 | –
O=C(CCNC(=O)c1ccc(Cl)c(Cl)c1)N[C@@H]1CCCc2ccccc21 | 96.1 | –
O=C(CCCNC(=O)c1ccc(OC(F)(F)F)cc1)N[C@@H]1CCCc2ccccc21 | – | inactive
O=C(CCNC(=O)c1ccc(Cl)cc1)N[C@H]1CCCc2ccccc21 | – | inactive
O=C(CCNC(=O)c1ccc2c(c1)OC(F)(F)O2)N[C@@H]1CCCc2ccccc21 | 90 | –
O=C(CNC(=O)c1ccc(OC(F)(F)F)cc1)N[C@@H]1CCCc2ccccc21 | – | inactive
O=C(CCNC(=O)c1ccc(C(F)(F)F)cc1)N[C@@H]1CCCc2ccccc21 | 96 | –
O=C(CCNC(=O)c1ccc(OC(F)(F)F)cc1)N[C@@H]1CCCc2ccccc21 | 96.3 | –
O=C(O)c1cccnc1Nc1ccc(Cl)cc1 | 85 | –
